PubChem BioAssay (EPA / NIEHS)
“And” between values parts separate entries of the source, which are not always exact repeats. Identical values can stand only once. More than one record can exist for a structure, and the calls need not agree. The source made the active and inactive calls. Rule for the calls: active = hit-call score of the fitted dose curve at least 0.9, where 1 is the maximum; inactive = score below 0.9.

Tests used:
[1] = read-out: Tissue plasminogen activator (tPA), PLAT (gene 5327); assay: BSK_BE3C_tPA: BioMAP Diversity Plus: BE3C Assay for Tissue plasminogen activator (tPA) Biomarker Activity (AID 2283041); conditions: primary human bronchial epithelial cells; actives raise or lower the signal
Summary of the method: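 Human primary bronchial epithelial cells were dosed with chemical and tPA biomarker levels measured by ELISA 24 hours later. Activity was fitted bidirectionally against DMSO as negative control and baseline.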

[2] = read-out: Interleukin-8 (IL8), CXCL8 (gene 3576); assay: BSK_CASM3C_IL8: BioMAP Diversity Plus: CASM3C Assay for Interleukin-8 (IL8) Biomarker Activity (AID 2283042); conditions: primary human coronary artery smooth muscle cells; actives raise or lower the signal;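 note: IL-8 protein level quantified by ELISA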
[3] = read-out: Human Leukocyte Antigen - DR isotype (HLADR), HLA-DRA (gene 3122); assay: BSK_CASM3C_HLADR: BioMAP Diversity Plus: CASM3C Assay for Human Leukocyte Antigen - DR isotype (HLADR) Biomarker Activity (AID 2283043); conditions: primary human coronary artery smooth muscle cells; actives raise or lower the signal;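 note: cell-surface HLA-DR protein level quantified by ELISA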
[4] = read-out: Macrophage colony-stimulating factor (MCSF), CSF1 (gene 1435); assay: BSK_CASM3C_MCSF: BioMAP Diversity Plus: CASM3C Assay for Macrophage colony-stimulating factor (MCSF) Biomarker Activity (AID 2283044); conditions: primary human coronary artery smooth muscle cells; actives raise or lower the signal;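 note: M-CSF protein amount quantified by ELISA after 24 h exposure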
[5] = read-out: Low-density lipoprotein receptor (LDLR), LDLR (gene 3949); assay: BSK_CASM3C_LDLR: BioMAP Diversity Plus: CASM3C Assay for Low-density lipoprotein receptor (LDLR) Biomarker Activity (AID 2283045); conditions: primary human coronary artery smooth muscle cells; actives raise or lower the signal;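 note: LDLR protein level on the cell surface quantified by ELISA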
[6] = read-out: Monocyte Chemoattractant Protein-1 (MCP1), CCL2 (gene 6347); assay: BSK_CASM3C_MCP1: BioMAP Diversity Plus: CASM3C Assay for Monocyte Chemoattractant Protein-1 (MCP1) Biomarker Activity (AID 2283046); conditions: primary human coronary artery smooth muscle cells; actives raise or lower the signal;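 note: MCP-1 level quantified by ELISA 24 h after dosing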
[7] = BSK_CASM3C_Proliferation: Cell Proliferation Assessment in the BioMAP Diversity Plus: CASM3C Assay (AID 2283047); conditions: primary human coronary artery smooth muscle cells;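 note: sulforhodamine B total protein stain as relative cell number at 560 nm; sub-confluent cells exposed 48 h before staining; fitted both ways against DMSO so gain or loss of cell number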
[8] = read-out: Monokine induced gamma interferon (MIG), CXCL9 (gene 4283); assay: BSK_CASM3C_MIG: BioMAP Diversity Plus: CASM3C Assay for Monokine induced gamma interferon (MIG) Biomarker Activity (AID 2283048); conditions: primary human coronary artery smooth muscle cells; actives raise or lower the signal;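 note: MIG protein level measured by ELISA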
[9] = read-out: serum amyloid A (SAA), SAA1 (gene 6288); assay: BSK_CASM3C_SAA: BioMAP Diversity Plus: CASM3C Assay for serum amyloid A (SAA) Biomarker Activity (AID 2283049); conditions: primary human coronary artery smooth muscle cells; actives raise or lower the signal;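 note: SAA protein level quantified by ELISA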
[10] = BSK_CASM3C_SRB: Viability Assessment in the BioMAP Diversity Plus: CASM3C Assay (AID 2283050); conditions: primary human coronary artery smooth muscle cells;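 note: total protein by SRB staining as cytotoxicity measure in parallel cultures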
[11] = read-out: Thrombomodulin, THBD (gene 7056); assay: BSK_CASM3C_Thrombomodulin: BioMAP Diversity Plus: CASM3C Assay for Thrombomodulin Biomarker Activity (AID 2283051); conditions: primary human coronary artery smooth muscle cells; actives raise or lower the signal;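 note: thrombomodulin protein level measured by ELISA 24 h after dosing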
[12] = read-out: Tissue Factor, F3 (gene 2152); assay: BSK_CASM3C_TissueFactor: BioMAP Diversity Plus: CASM3C Assay for Tissue Factor Biomarker Activity (AID 2283052); conditions: primary human coronary artery smooth muscle cells; actives raise or lower the signal;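 note: cell surface tissue factor protein level read by ELISA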
[13] = read-out: Interferon-gamma inducible Protein 10 (IP10), CXCL10 (gene 3627); assay: BSK_hDFCGF_IP10: BioMAP Diversity Plus: hDFCGF Assay for Interferon-gamma inducible Protein 10 (IP10) Biomarker Activity (AID 2283053); conditions: primary human foreskin fibroblasts; actives raise or lower the signal
Summary of the method: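 Human foreskin fibroblast primary cells (hDFCGF system) were dosed with chemical and assayed at 24 h; IP-10 measured by ELISA. Activity fitted bidirectionally relative to DMSO negative control as baseline.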

[14] = read-out: Urokinase-type plasminogen activator receptor (uPAR), PLAUR (gene 5329); assay: BSK_CASM3C_uPAR: BioMAP Diversity Plus: CASM3C Assay for Urokinase-type plasminogen activator receptor (uPAR) Biomarker Activity (AID 2283054); conditions: primary human coronary artery smooth muscle cells; actives raise or lower the signal;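 note: cell-surface uPAR protein level quantified by ELISA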
[15] = read-out: Vascular cell adhesion molecule 1 (VCAM1), VCAM1 (gene 7412); assay: BSK_CASM3C_VCAM1: BioMAP Diversity Plus: CASM3C Assay for Vascular cell adhesion molecule 1 (VCAM1) Biomarker Activity (AID 2283055); conditions: primary human coronary artery smooth muscle cells; actives raise or lower the signal;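 note: VCAM-1 protein level quantified by ELISA on the cells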
[16] = read-out: Collagen III, COL3A1 (gene 1281); assay: BSK_hDFCGF_CollagenIII: BioMAP Diversity Plus: hDFCGF Assay for Collagen III Biomarker Activity (AID 2283056); conditions: primary human foreskin fibroblasts; actives raise or lower the signal
Summary of the method: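 hDFCGF primary human dermal fibroblasts; 24 h chemical exposure; collagen III by ELISA; bidirectional curve fit vs DMSO baseline (gain or loss of signal).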

[17] = read-out: Epidermal growth factor receptor (EGFR), EGFR (gene 1956); assay: BSK_hDFCGF_EGFR: BioMAP Diversity Plus: hDFCGF Assay for Epidermal growth factor receptor (EGFR) Biomarker Activity (AID 2283057); conditions: primary human foreskin fibroblasts; actives raise or lower the signal
Summary of the method: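 Primary human foreskin fibroblasts were exposed to compound for 24 h, after which cell-surface EGFR was quantified by ELISA. Activity was fitted bidirectionally against the DMSO negative control as baseline.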

[18] = read-out: Interleukin-8 (IL8), CXCL8 (gene 3576); assay: BSK_hDFCGF_IL8: BioMAP Diversity Plus: hDFCGF Assay for Interleukin-8 (IL8) Biomarker Activity (AID 2283058); conditions: primary human foreskin fibroblasts; actives raise or lower the signal
Summary of the method: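 ELISA read-out of IL-8 from primary human foreskin fibroblast cultures taken 24 h after dosing; values are bidirectional fits relative to DMSO vehicle.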

[19] = BSK_hDFCGF_Proliferation: Cell Proliferation Assessment in the BioMAP Diversity Plus: hDFCGF Assay (AID 2283059); conditions: primary human foreskin fibroblasts;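 note: curves fitted for both rise and fall of signal versus DMSO baseline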
Summary of the method: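 Primary human foreskin fibroblasts, sub-confluent; […]; 10% TCA fix, 0.1% SRB stain, A560 total protein. Gain/loss fitted bidirectionally vs DMSO control.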

[20] = read-out: Macrophage colony-stimulating factor (MCSF), CSF1 (gene 1435); assay: BSK_hDFCGF_MCSF: BioMAP Diversity Plus: hDFCGF Assay for Macrophage colony-stimulating factor (MCSF) Biomarker Activity (AID 2283060); conditions: primary human foreskin fibroblasts; actives raise or lower the signal
Summary of the method: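 ELISA read-out of M-CSF in human dermal foreskin fibroblast cultures, 24 h after chemical dosing; gain or loss of signal fitted bidirectionally relative to DMSO baseline.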

Measured: AC50

CC#C[C@]1(O)CC[C@H]2[C@@H]3CCC4=CC(=O)CCC4=C3[C@@H](c3ccc(N(C)C)cc3)C[C@@]21C
inactive: [3] | [4] | [5] | [6] | [8] | [9] | [11] | [12] | [13] | [15] | [17] | [18] | [20]
active: [1] 19.4 µM | [2] 5.69 µM | [7] 31.1 µM | [10] 31.8 µM | [14] 30.6 µM | [16] 12.9 µM | [19] 26.6 µM

NC(=O)N(O)[C@@H]1C=C[C@H](Oc2cccc(Oc3ccc(F)cc3)c2)C1
active: [1] 5.68 µM | [3] 3.95 µM | [7] 7.17 µM | [11] 9.41 µM | [13] 20 µM | [19] 13.3 µM | [20] 3.97 µM
inactive: [2] | [4] | [5] | [6] | [8] | [9] | [10] | [12] | [14] | [15] | [16] | [17] | [18]

NCC(F)(F)C(F)(F)C(F)(F)C(F)(F)C(F)(F)C(F)(F)C(F)(F)F
inactive: [1] | [2] | [3] | [4] | [5] | [6] | [7] | [8] | [9] | [10] | [11] | [12] | [13] | [14] | [15] | [16] | [17] | [18] | [19] | [20]

Cc1oc(-c2ccccc2)nc1CCOc1ccc(C[C@H](Nc2ccccc2C(=O)c2ccccc2)C(=O)O)cc1
active: [3] 34.6 µM | [4] 30.8 µM | [5] 4.87 µM | [6] 32.4 µM | [7] 31.8 µM | [10] 32.3 µM | [13] 3.35 µM | [14] 31.2 µM | [15] 32.8 µM | [16] 3.34 µM | [17] 1.85 µM | [18] 7.44 µM | [19] 1.81 µM | [20] 3.14 µM
inactive: [1] | [2] | [8] | [9] | [11] | [12]

N#C[C@@H]1CC(F)(F)CN1C(=O)CNC1CC2CCC(C1)N2c1ncccn1 (stereo partly drawn)
inactive: [1] | [2] | [3] | [4] | [5] | [6] | [7] | [8] | [9] | [10] | [11] | [12] | [13] | [14] | [15] | [16] | [17] | [18] | [19] | [20]

CCC(C)(C)C1CCC(O)CC1 (stereo not drawn)
inactive: [1] | [2] | [3] | [4] | [5] | [6] | [7] | [8] | [9] | [10] | [11] | [12] | [13] | [14] | [15] | [16] | [17] | [18] | [19] | [20]

COc1ccc([N+](=O)[O-])cc1N
inactive: [1] | [2] | [3] | [4] | [5] | [6] | [7] | [8] | [9] | [10] | [11] | [12] | [13] | [14] | [15] | [16] | [17] | [18] | [19] | [20]

C[C@@H]1C[C@H]2[C@@H]3CCC4=CC(=O)C=C[C@]4(C)[C@@]3(F)[C@@H](O)C[C@]2(C)[C@@]1(O)C(=O)COP(=O)(O)O
active: [1] 478 nM and 416 nM | [2] 176 nM and 1.04 µM and 101 nM | [4] 29.4 nM and 113 nM and 217 nM | [6] 141 nM and 1.58 µM and 720 nM | [7] 0.163 µM | [9] 54.4 nM and 105 nM and 155 nM | [11] 29.4 nM and 100 nM | [12] 122 nM and 674 nM | [13] 696 nM and 895 nM | [15] 0.1 µM | [19] 30.3 µM | [20] 615 nM and 730 nM
inactive: [1] | [3] | [5] | [7] | [8] | [10] | [11] | [12] | [13] | [14] | [15] | [16] | [17] | [18] | [19] | [20]

CCOC(=O)CC(O)(CC(=O)OCC)C(=O)OCC
inactive: [1] | [2] | [3] | [4] | [5] | [6] | [7] | [8] | [9] | [10] | [11] | [12] | [13] | [14] | [15] | [16] | [17] | [18] | [19] | [20]

CC(C)(C)c1ccc(O)c(C(C)(C)C)c1
active: [1] 27.5 µM | [2] 27.2 µM | [3] 9.55 µM | [4] 13.2 µM | [5] 12.3 µM | [6] 13.7 µM | [7] 11.4 µM | [8] 15.3 µM | [9] 12.4 µM | [10] 26.7 µM | [11] 35.9 µM | [12] 20 µM | [13] 10.1 µM | [14] 7.58 µM | [15] 29.1 µM | [16] 8.81 µM | [17] 13.2 µM | [18] 12.5 µM | [19] 11.4 µM | [20] 8.8 µM
